# In the supplement of paper PMC8728848:
# This is one part of a sample in which the strongest signals are shown more often than they occur.
# Experiments:
# Assay in all cases: glycan array binding signal (z-score within array); higher = stronger binding
# Settings in all cases: glycan notation: IUPAC condensed, linker removed
# [1] = target: Fuc(a1-2)Gal(b1-3)GalNAc(a1-3)[Fuc(a1-2)]Gal(b1-4)Glc
# Outline: (§1)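 Arrays were curated from the Consortium for Functional Glycomics database, 3228 in total, and kept only where the protein sequence was available. Binding is expressed as a within-array Z-score. This score was averaged across arrays of the same protein sequence at different concentrations or buffers and across linkers, and negative values can be read as non-binding.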
# [2] = target: Fuc(a1-2)Gal(b1-3)GalNAc(b1-4)[Neu5Ac(a2-3)]Gal(b1-4)Glc
# Outline: as §1
# [3] = target: Fuc(a1-2)Gal(b1-3)GlcNAc(b1-3)Gal(b1-4)Glc
# Outline: as §1
# [4] = target: Fuc(a1-2)Gal(b1-4)GlcNAc(b1-3)[Fuc(a1-2)Gal(b1-4)GlcNAc(b1-6)]GalNAc
# Outline: as §1
# [5] = target: Fuc(a1-2)Gal(b1-4)GlcNAc(b1-6)GalNAc
# Outline: as §1
# [6] = target: Fuc(a1-2)Gal(b1-4)[Fuc(a1-3)]GalNAc(b1-3)Gal(b1-4)[Fuc(a1-3)]GlcNAc
# Outline: as §1
# Fuc(a1-2)GlcNAc = target: Fuc(a1-2)GlcNAc
# Outline: as §1
# [7] = target: Fuc(a1-2)[Gal(a1-3)]Gal(b1-3)GlcNAc
# Outline: as §1
# [8] = target: Fuc(a1-2)[Gal(a1-3)]Gal(b1-4)Glc
# Outline: as §1
# Gal(a1-3)Gal(b1-4)GlcNAc = target: Gal(a1-3)Gal(b1-4)GlcNAc
# Outline: as §1
# Gal(a1-6)Glc = target: Gal(a1-6)Glc
# Outline: as §1
# [9] = target: Gal(b1-3)GalNAc(a1-3)[Fuc(a1-2)]Gal(b1-4)Glc
# Outline: as §1
# [10] = target: Gal(b1-3)GalNAc(b1-3)Gal(b1-4)Glc
# Outline: as §1
# [11] = target: Gal(b1-3)[Fuc(a1-4)]GlcNAc(b1-3)Gal(b1-3)[Fuc(a1-4)]GlcNAc
# Outline: as §1
# [12] = target: Gal(b1-3)[Fuc(a1-4)]GlcNAc(b1-6)GalNAc
# Outline: as §1
# [13] = target: Gal(b1-4)GlcNAc(b1-2)Man(a1-3)[GlcNAc(b1-4)][Gal(b1-4)GlcNAc(b1-2)Man(a1-6)]Man(b1-4)GlcNAc(b1-4)GlcNAc
# Outline: as §1
# [14] = target: Gal(b1-4)GlcNAc(b1-2)Man(a1-6)Man(b1-4)GlcNAc(b1-4)GlcNAc
# Outline: as §1
# [15] = target: Gal(b1-4)GlcNAc(b1-3)Gal(b1-4)GlcNAc(b1-3)Gal(b1-4)GlcNAc(b1-3)Gal(b1-4)GlcNAc(b1-3)Gal(b1-4)GlcNAc(b1-2)Man(a1-3)[Gal(b1-4)GlcNAc(b1-3)Gal(b1-4)GlcNAc(b1-3)Gal(b1-4)GlcNAc(b1-3)Gal(b1-4)GlcNAc(b1-3)Gal(b1-4)GlcNAc(b1-2)Man(a1-6)]Man(b1-4)GlcNAc(b1-4)[Fuc(a1-6)]GlcNAc
# Outline: as §1
# [16] = target: Gal(b1-4)GlcNAc(b1-3)Gal(b1-4)GlcNAc(b1-3)[Gal(b1-4)GlcNAc(b1-3)Gal(b1-4)GlcNAc(b1-6)]GalNAc
# Outline: as §1
# Gal3S(b1-4)Glc = target: Gal3S(b1-4)Glc
# Outline: as §1
# [17] = target: Gal3S(b1-4)[Fuc(a1-3)]GlcNAc
# Outline: as §1
# [18] = target: Gal3S(b1-4)[Fuc(a1-3)]GlcNAc6S
# Outline: as §1
# Gal3S6S(b1-4)GlcNAc6S = target: Gal3S6S(b1-4)GlcNAc6S
# Outline: as §1
# Gal6S(b1-4)GlcNAc6S = target: Gal6S(b1-4)GlcNAc6S
# Outline: as §1
# GalNAc(b1-3)GalNAc = target: GalNAc(b1-3)GalNAc
# Outline: as §1
# GalNAc(b1-4)Gal(b1-4)Glc = target: GalNAc(b1-4)Gal(b1-4)Glc
# Outline: as §1
# GalNAc(b1-4)GlcNAc = target: GalNAc(b1-4)GlcNAc
# Outline: as §1
# [19] = target: GalNAc(b1-4)GlcNAc(b1-3)GalNAc(b1-4)GlcNAc
# Outline: as §1
# [20] = target: GlcA3S(b1-3)Gal(b1-4)GlcNAc(b1-3)Gal(b1-4)Glc
# Outline: as §1
# [21] = target: GlcNAc(a1-4)Gal(b1-4)GlcNAc
# Outline: as §1
# [22] = target: GlcNAc(a1-4)Gal(b1-4)GlcNAc(b1-3)Gal(b1-4)GlcNAc
# Outline: as §1
# [23] = target: GlcNAc(a1-4)Gal(b1-4)GlcNAc(b1-3)Gal(b1-4)GlcNAc(b1-3)Gal(b1-4)GlcNAc
# Outline: as §1
# [24] = target: GlcNAc(b1-2)Man(a1-3)[GlcNAc(b1-2)Man(a1-6)]Man(b1-4)GlcNAc(b1-4)GlcNAc
# Outline: as §1
# [25] = target: GlcNAc(b1-3)Gal(b1-4)GlcNAc(b1-3)Gal(b1-4)GlcNAc(b1-2)[GlcNAc(b1-3)Gal(b1-4)GlcNAc(b1-3)Gal(b1-4)GlcNAc(b1-6)]Man(a1-6)[GlcNAc(b1-3)Gal(b1-4)GlcNAc(b1-3)Gal(b1-4)GlcNAc(b1-2)Man(a1-3)]Man(b1-4)GlcNAc(b1-4)[Fuc(a1-6)]GlcNAc
# Outline: as §1
# [26] = target: GlcNAc(b1-3)Gal(b1-4)GlcNAc(b1-6)[Gal(b1-3)]GalNAc
# Outline: as §1
# GlcNAc(b1-4)GlcNAc = target: GlcNAc(b1-4)GlcNAc
# Outline: as §1
# [27] = target: GlcNAc(b1-4)GlcNAc(b1-4)GlcNAc
# Outline: as §1
# [28] = target: GlcNAc(b1-4)GlcNAc(b1-4)GlcNAc(b1-4)GlcNAc(b1-4)GlcNAc
# Outline: as §1
# [29] = target: GlcNAc(b1-4)GlcNAc(b1-4)GlcNAc(b1-4)GlcNAc(b1-4)GlcNAc(b1-4)GlcNAc
# Outline: as §1
# [30] = target: Man(a1-2)Man(a1-3)[Man(a1-3)[Man(a1-6)]Man(a1-6)]Man(b1-4)GlcNAc(b1-4)GlcNAc
# Outline: as §1
# [31] = target: Neu5Ac(a2-3)Gal(b1-3)GlcNAc(b1-2)Man
# Outline: as §1
# [32] = target: Neu5Ac(a2-3)Gal(b1-3)GlcNAc6S
# Outline: as §1
# [33] = target: Neu5Ac(a2-3)Gal(b1-4)GlcNAc
# Outline: as §1
# [34] = target: Neu5Ac(a2-3)Gal(b1-4)[Fuc(a1-3)]GlcNAc
# Outline: as §1
# [35] = target: Neu5Ac(a2-3)Gal6S(b1-4)GlcNAc
# Outline: as §1
# [36] = target: Neu5Ac(a2-6)Gal(b1-4)GlcNAc(b1-2)Man(a1-6)[Gal(b1-4)GlcNAc(b1-2)Man(a1-3)]Man(b1-4)GlcNAc(b1-4)GlcNAc
# Outline: as §1
# [37] = target: Neu5Ac(a2-6)Gal(b1-4)GlcNAc(b1-3)Gal(b1-4)GlcNAc
# Outline: as §1
# [38] = target: Neu5Ac(a2-6)GlcNAc(b1-4)GlcNAc(b1-4)GlcNAc
# Outline: as §1
# [39] = target: Neu5Ac9Ac(a2-3)Gal(b1-4)GlcNAc
# Outline: as §1
binder,measurement,setting,value
"AAA (Anguilla anguilla), Q7SIC1 (protein) VIPEGYTQENVAVRGKATQSAQLRGEHAANSEASNAIDGNRDSNFYHGSCTHSSGQANPWWRVDLLQVYTITSVTITNRGDCCGERISGAEINIGQHLASNGVNNPECSVIGSMATGETKTFHCPAPMIGRYVVTYLPTSESLHLCEVEVNVDKPAAA",glycan array binding signal (z-score),[1],-0.257
same,glycan array binding signal (z-score),[2],-0.193
same,glycan array binding signal (z-score),[3],-0.189
same,glycan array binding signal (z-score),[4],-0.001
same,glycan array binding signal (z-score),[5],0.002
same,glycan array binding signal (z-score),[6],-0.583
same,glycan array binding signal (z-score),Fuc(a1-2)GlcNAc,8.41
same,glycan array binding signal (z-score),[7],0.046
same,glycan array binding signal (z-score),[8],-0.037
same,glycan array binding signal (z-score),Gal(a1-3)Gal(b1-4)GlcNAc,-0.169
same,glycan array binding signal (z-score),Gal(a1-6)Glc,-0.097
same,glycan array binding signal (z-score),[9],-0.279
same,glycan array binding signal (z-score),[10],0.237
same,glycan array binding signal (z-score),[11],0.164
same,glycan array binding signal (z-score),[12],-0.081
same,glycan array binding signal (z-score),[13],-0.238
same,glycan array binding signal (z-score),[14],-0.168
same,glycan array binding signal (z-score),[15],-0.123
same,glycan array binding signal (z-score),[16],1.43
same,glycan array binding signal (z-score),Gal3S(b1-4)Glc,-0.117
same,glycan array binding signal (z-score),[17],-0.194
same,glycan array binding signal (z-score),[18],-0.154
same,glycan array binding signal (z-score),Gal3S6S(b1-4)GlcNAc6S,-0.044
same,glycan array binding signal (z-score),Gal6S(b1-4)GlcNAc6S,-0.292
same,glycan array binding signal (z-score),GalNAc(b1-3)GalNAc,-0.16
same,glycan array binding signal (z-score),GalNAc(b1-4)Gal(b1-4)Glc,-0.076
same,glycan array binding signal (z-score),GalNAc(b1-4)GlcNAc,1.89
same,glycan array binding signal (z-score),[19],3.34
same,glycan array binding signal (z-score),[20],-0.136
same,glycan array binding signal (z-score),[21],2.3
same,glycan array binding signal (z-score),[22],1.96
same,glycan array binding signal (z-score),[23],2.29
same,glycan array binding signal (z-score),[24],-0.274
same,glycan array binding signal (z-score),[25],0.944
same,glycan array binding signal (z-score),[26],-0.298
same,glycan array binding signal (z-score),GlcNAc(b1-4)GlcNAc,2.2
same,glycan array binding signal (z-score),[27],5.55
same,glycan array binding signal (z-score),[28],7.88
same,glycan array binding signal (z-score),[29],6.77
same,glycan array binding signal (z-score),[30],-0.106
same,glycan array binding signal (z-score),[31],-0.023
same,glycan array binding signal (z-score),[32],0.003
same,glycan array binding signal (z-score),[33],-0.086
same,glycan array binding signal (z-score),[34],-0.098
same,glycan array binding signal (z-score),[35],-0.179
same,glycan array binding signal (z-score),[36],-0.183
same,glycan array binding signal (z-score),[37],-0.202
same,glycan array binding signal (z-score),[38],2.46
same,glycan array binding signal (z-score),[39],-0.102
